Consider 13 compounds from PubChem BioAssay (NCATS).

Results filed as inconclusive are left out. Entries that show only a call come without a potency. Activity calls are given as the source filed them. Calls come from the whole dose curve; as a rule, active = well fitted cell-killing curve with a large enough effect; inconclusive = small, poorly fitted or top-dose-only effect; inactive = flat fitted curve, though single readings scatter.
Potency is the fitted concentration of half-maximal effect.

This assay in a line: Cellular viability qHTS for adrenocortical cancer (ACC) cell line NCI-H295R (AID 1963990). Note: nearly all actives have a fitted effect of over 60% in size. Particulars: CellTiter-Glo ATP luminescence, 48 h; series mostly up to 46.1 µM. The method in brief: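 Readout: CellTiter-Glo luminescence, 20 min RT. Exposure: 48 h, 37C/5% CO2. Cells: NCI-H295R, ITS-DMEM serum-free. Range: up to 46 uM. Analysis: 4PL fit, IC50 plus efficacy.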
For orientation: qHTS replaces the single test concentration by a dilution series.
Consider `Cn1c(-c2ccccc2C(F)(F)F)nnc1C12CCC(c3noc(C4CC(F)(F)C4)n3)(CC1)CC2`, for which the Potency result is “inactive”. Under `O=C(CCCc1ccc2cccnc2n1)NCc1cc(-c2ccc(F)c(C(F)(F)F)c2)no1` stands “inactive”; under `Fc1ccc(-c2nc(-c3ccccc3F)[nH]c2-c2ccncc2)cc1`, “inactive”. Take `C#Cc1cccc(Nc2ncnc3cc4c(cc23)OCCOCCOCCO4)c1`: the Potency is 11.2 µM (active).

`COC(=O)N(C)c1c(N)nc(-c2nn(Cc3ccccc3F)c3ncccc23)nc1N`: the Potency result was “inactive”. With `Nc1ccc2cc3ccc(N)cc3nc2c1`, the Potency was 2.59 µM (active). The result for `CC(C)(Cc1c[nH]c2ccccc12)NCC(O)COc1ccccc1C#N` (stereo not drawn) reads “inactive”. As for `OC(CCCN1CCCCC1)(c1ccccc1)c1ccccc1`, the Potency result is “inactive”. On to `C=CC[N+]1([C@H]2C[C@H]3[C@@H]4CC[C@H]5C[C@H](OC(C)=O)[C@@H](N6CCCCC6)C[C@]5(C)[C@H]4CC[C@]3(C)[C@H]2OC(=O)CC)CCCCC1`, for which the Potency result was “inactive”. `Cc1ccc(NC(=O)[C@H]2CCCN(C(=O)c3c(C)cccc3F)[C@H]2c2ccc(NC3CCCC3)cc2)cc1C(F)(F)F`: the Potency entry was “inactive”.

As for `CC(C)(C)NCC(O)c1cc(O)cc(O)c1` (stereo not drawn), the Potency was 25.9 µM (active). `O=C(N/N=C/c1ccc([N+](=O)[O-])o1)c1ccc(O)cc1`: the Potency was 7.31 µM (active). In the case of `Cc1c(Cn2ccnc2)c2ccccc2n1CCC(=O)O`, the Potency result is “inactive”.
